Test results as given in PubChem BioAssay (NCATS).
Several values for one entry are separate records, joined by “and”; a condition that tells them apart may be missing. Equal values may be shown once. Results filed as inconclusive are left out. Entries that show only a call come without a potency. Unmarked numbers belong to inactive results. Activity calls are given as the source filed them. Calls follow the shape of the dose curve; as a rule, active = well fitted curve in the direction sought with a large enough effect; inconclusive = small, poorly fitted or top-dose-only effect, or another doubt; inactive = no such curve, though single readings can be large; an effect the other way counts as inactive or inconclusive.

What was measured:
KB-3-1 = test: Cytotoxic Profiling of Annotated Libraries Using Quantitative High-Throughput Screening (AID 1296008); conditions: Five cell lines viability, CellTiter-Glo ATP luminescence, 48-72 h; max response: active compounds read low; also: nearly all actives have a fitted effect of over 60% in size; also: potency is read from the fitted curve at half-maximal effect
Method in brief: (§1)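 Cells exposed to compounds for 48 or 72 hr at 37 degrees Celsius. Viability read as ATP-coupled luminescence with CellTiter-Glo after 10 min at room temperature.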

NIH3T3 [1] = test: as above; conditions: Five cell lines viability, CellTiter-Glo ATP luminescence, 48-72 h; max response: active compounds read low
Method in brief: as §1

HEK293T [2] = test: qHTS assay to identify novel small-molecules to repurpose for Merkel cell carcinoma treatment (AID 1296009); conditions: MCC and control cell lines, CellTiter-Glo viability, 72 h; series mostly up to 44.8 µM; also: nearly all actives have a fitted effect of over 60% in size
Method in brief: (§2)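 Cells were incubated with compound for 72 hr at 37 degree celsius before CellTiter-Glo addition. Luminescence was normalized with no-cell wells as full cytotoxicity and DMSO as baseline.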

C33A = test: Primary qHTS to identify gynecologic anti-cancer compounds using libraries of approved drugs and bioactive compounds (AID 1345084); conditions: Gynecologic cancer cell panel viability, ATPlite luminescence, 48 h; series mostly up to 57.5 µM; also: nearly all actives have a fitted effect of over 55% in size; also: potency is read from the fitted curve at half-maximal effect
Method in brief: (§3)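 Cells, 1,000 per well, plated 16 h, then exposed 48 h at 37 C to compounds. Viability by ATPlite luminescence after 15 min at room temperature.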

CASKI = test: as above; conditions: Gynecologic cancer cell panel viability, ATPlite luminescence, 48 h; series mostly up to 57.5 µM
Method in brief: as §3

Es-2 = test: as above; conditions: Gynecologic cancer cell panel viability, ATPlite luminescence, 48 h; series mostly up to 57.5 µM
Method in brief: as §3

HeLa = test: as above; conditions: Gynecologic cancer cell panel viability, ATPlite luminescence, 48 h; series mostly up to 57.5 µM
Method in brief: as §3

Hek293T [3] = test: as above; conditions: Gynecologic cancer cell panel viability, ATPlite luminescence, 48 h, control line for the selectivity index; series mostly up to 57.5 µM
Method in brief: as §3

JEG-3 = test: as above; conditions: Gynecologic cancer cell panel viability, ATPlite luminescence, 48 h; series mostly up to 57.5 µM
Method in brief: as §3

OV90 = test: as above; conditions: Gynecologic cancer cell panel viability, ATPlite luminescence, 48 h; series mostly up to 57.5 µM
Method in brief: as §3

PA-1 = test: as above; conditions: Gynecologic cancer cell panel viability, ATPlite luminescence, 48 h; series mostly up to 57.5 µM
Method in brief: as §3

HACAT = test: qHTS assay to identify novel small-molecules to repurpose for Merkel cell carcinoma treatment (AID 1296009); conditions: MCC and control cell lines, CellTiter-Glo viability, 72 h; at 44.8 µM (top of the series) unless noted; also: nearly all actives have a fitted effect of over 60% in size
Method in brief: as §2

CAOV3 = test: Primary qHTS to identify gynecologic anti-cancer compounds using libraries of approved drugs and bioactive compounds (AID 1345084); conditions: Gynecologic cancer cell panel viability, ATPlite luminescence, 48 h; series mostly up to 57.5 µM; also: nearly all actives have a fitted effect of over 55% in size; also: potency is read from the fitted curve at half-maximal effect
Method in brief: as §3

NIH3T3 [4] = test: qHTS assay to identify novel small-molecules to repurpose for Merkel cell carcinoma treatment (AID 1296009); conditions: MCC and control cell lines, CellTiter-Glo viability, 72 h; at 44.8 µM (top of the series) unless noted; also: nearly all actives have a fitted effect of over 60% in size
Method in brief: as §2

Structure (SMILES) | max response (KB-3-1) | outcome (NIH3T3 [1]) | Potency (HEK293T [2]) | Potency (C33A) | Potency (CASKI) | Potency (Es-2) | Potency (HeLa) | Potency (Hek293T [3]) | Potency (JEG-3) | Potency (OV90) | Potency (PA-1) | outcome (HACAT) | Potency (CAOV3) | max response (NIH3T3 [1]) | outcome (KB-3-1) | Potency (KB-3-1) | Potency (NIH3T3 [1]) | outcome (NIH3T3 [4])
NC(=O)c1ccc(OCC2NC(=O)C3CCCN3C2=O)cc1 (stereo unspecified) | 6.37% | inactive | inactive | inactive | inactive | inactive | inactive | inactive | inactive | inactive | inactive | – | – | – | – | – | – | –
COc1c(C)c(C(=O)c2ccc(N)c(C(=O)O)c2)n2ccccc12 | 4.57% and 7.45% | – | – | inactive | inactive | inactive | inactive | inactive | inactive | inactive | inactive | inactive | inactive | – | – | – | – | –
CC1CCC2(C)C(CC(O)C(O)C23CO3)C1(C)CCC1=CC(O)OC1=O (stereo unspecified) | -2.97% | – | inactive | inactive | inactive | inactive | inactive | inactive | inactive | inactive | inactive | – | – | -4.84% | – | – | – | –
COc1ncc(-c2ccc3c(Nc4cc(Oc5cc(F)cc(F)c5)cc(C(=O)O)c4)c(S(=O)(=O)NC4CC4)cnc3c2)c(OC)n1 | – | – | – | inactive | inactive | inactive | inactive | inactive | inactive | inactive | inactive | – | inactive | 3.25% and -1.23% | inactive | – | – | –
COc1cc(N2CCC(N(C)C)CC2)ccc1Nc1ncc(Cl)c(Nc2ccccc2P(C)(C)=O)n1 | – | – | – | – | 7.08 µM (active) | 11.2 µM (active) | 3.16 µM (active) | 10 µM (active) | – | 1.58 µM (active) | 8.91 µM (active) | – | 3.55 µM (active) | – | – | 4.11 µM (active) | 2.06 µM (active) | –
OCC1=CC[C@@H]2C=CO[C@@H](O[C@@H]3O[C@H](CO)[C@@H](O)[C@H](O)[C@H]3O)[C@H]12 | – | – | inactive | inactive | inactive | inactive | inactive | inactive | inactive | inactive | inactive | – | inactive | -0.173% | inactive | – | – | –
CC1=C(C)C(=O)OC(C(C)(O)C2CCC3C4CC=C5CC(OC6OC(COC7OC(CO)C(O)C(O)C7O)C(O)C(O)C6O)CC(O)C5(C)C4CCC32C)C1 (stereo unspecified) | 2.61% | – | inactive | inactive | inactive | inactive | inactive | inactive | inactive | inactive | inactive | – | – | -0.0747% | – | – | – | –
CCC1CC2C(C)=CC3CCCCC3C2(C)C2(OC(=O)C(C)(O)OC2=O)O1 (stereo unspecified) | – | – | inactive | inactive | inactive | inactive | inactive | inactive | inactive | inactive | inactive | inactive | inactive | 1.16% | – | – | – | –
C=CC(C)(CC/C=C(\C)CC/C=C(\C)CC(O)/C=C(\C)C(=O)O)O[C@@H]1O[C@H](CO)[C@@H](O)[C@H](O)[C@H]1O[C@@H]1O[C@H](CO)[C@@H](O)[C@H](O)[C@H]1O (stereo partly specified) | – | inactive | inactive | inactive | inactive | inactive | inactive | inactive | inactive | inactive | inactive | inactive [at 17.4 µM] | inactive | – | – | – | – | –
O=C(Nc1cccnn1)N1CCC(=Cc2cccc(Oc3ccc(C(F)(F)F)cn3)c2)CC1 | – | – | – | – | – | inactive | inactive | – | inactive | – | – | inactive | inactive | -5.09% and -8.67% | – | – | – | –
COC(=O)CC[C@@H](C)[C@H]1CC[C@H]2[C@@H]3CC(=O)[C@H]4C[C@H](OC(C)=O)CC[C@]4(C)[C@H]3CC[C@]12C | – | – | inactive | inactive | inactive | inactive | inactive | inactive | inactive | inactive | inactive | inactive | inactive | -0.377% | – | – | – | –
C=C[C@H]1[C@H](O[C@@H]2O[C@H](CO)[C@@H](O)[C@H](O)[C@H]2O)OC=C(C(=O)OC)[C@H]1C[C@@H]1N[C@H](C(=O)O)Cc2c1[nH]c1ccccc21 | – | – | inactive | inactive | inactive | inactive | inactive | inactive | inactive | inactive | inactive | inactive [at 17.4 µM] | inactive | -2.92% | – | – | – | –
COC1CCCC/C(C)=C/C2C=C(C)C(C)C3C(CC(C)C)NC(=O)C23C(=O)C1 (stereo unspecified) | – | inactive | inactive | inactive | inactive | – | inactive | inactive | inactive | inactive | inactive | inactive [at 17.4 µM] | – | – | – | – | – | inactive [at 17.4 µM]
